Assay results as given in PubChem BioAssay AID1159580 (chemical genetic matrix, 2015).
In all, about 5,500 compounds went through this assay and about 2,000 (36%) were called active. Another 18% or so got no clear call; they are omitted. Rule as the data show it: active = normalized growth mostly below about 0.91 (no sharp cut-off); inconclusive = no clear call, values can overlap the other calls; inactive = mostly above about 0.92. The list shows a part of the results.

Test: chemical genetic growth profiling, strain panel (AID 1159580);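 also: tested at 20 µM; growth read once vehicle control cultures reached saturation at 30 °C; 1 = growth at the plate median or of vehicle wells; lower values mean less growth of the strain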
Details: growth OD

Measured: normalized growth

C[C@]12CCC3c4ccc(O)cc4CCC3C1CC[C@@H]2O (stereo not given in full)
inactive: S. cerevisiae deletion strains, locus YJR066W, strain TOR1, hits give low values 0.902 | S. cerevisiae deletion strains, locus YJR075W, strain HOC1, hits give low values 1.02 | S. cerevisiae deletion strains, locus YKL009W, strain mrt4, hits give low values 0.892 | S. cerevisiae deletion strains, locus YKL068W, hits give low values 1.02 | S. cerevisiae deletion strains, locus YKL085W, strain MDH1 (second series), hits give low values 1.04 | S. cerevisiae deletion strains, locus YKL085W, strain MDH1, hits give low values 1.04 | S. cerevisiae deletion strains, locus YKL160W, strain elf1, hits give low values 0.988 | S. cerevisiae deletion strains, locus YKL190W, strain CNB1, hits give low values 1.03 | S. cerevisiae deletion strains, locus YKR001C, strain vps1, hits give low values 0.915 | S. cerevisiae deletion strains, locus YKR026C, strain gcn3, hits give low values 1.03 | S. cerevisiae deletion strains, locus YKR091W, strain srl3, hits give low values 1.02 | S. cerevisiae deletion strains, locus YLL001W, strain dnm1, hits give low values 1.02 | S. cerevisiae deletion strains, locus YLL026W, hits give low values 0.982 | S. cerevisiae deletion strains, locus YLL041C, strain sdh2, hits give low values 1.02 | S. cerevisiae deletion strains, locus YLR027C, strain aat2, hits give low values 0.973 | S. cerevisiae deletion strains, locus YLR039C, strain RIC1, hits give low values 0.866 | S. cerevisiae deletion strains, locus YLR058C, strain SHM2, hits give low values 1 | S. cerevisiae deletion strains, locus YLR102C, strain apc9, hits give low values 1.01 | S. cerevisiae deletion strains, locus YLR113W, strain HOG1, hits give low values 0.983 | S. cerevisiae deletion strains, locus YLR221C, strain rsa3, hits give low values 0.977 | S. cerevisiae deletion strains, locus YLR258W, strain gsy2, hits give low values 0.96 | S. cerevisiae deletion strains, locus YLR262C, strain YPT6, hits give low values 0.819 | S. cerevisiae deletion strains, locus YLR268W, strain sec22, hits give low values 0.936 | S. cerevisiae deletion strains, locus YLR320W, strain mms22, hits give low values 0.892 | S. cerevisiae deletion strains, locus YLR330W, strain CHS5, hits give low values 1 | S. cerevisiae deletion strains, locus YLR342W, strain FKS1 (second series), hits give low values 0.868 | S. cerevisiae deletion strains, locus YLR342W, strain FKS1, hits give low values 1 | S. cerevisiae deletion strains, locus YLR357W, strain rsc2, hits give low values 1.03 | S. cerevisiae deletion strains, locus YLR370C, strain arc18, hits give low values 1 | S. cerevisiae deletion strains, locus YLR371W, strain rom2, hits give low values 1.02 | S. cerevisiae deletion strains, locus YLR384C, strain iki3, hits give low values 1.02 | S. cerevisiae deletion strains, locus YLR418C, strain cdc73, hits give low values 0.896 | S. cerevisiae deletion strains, locus YML016C, strain PPZ1, hits give low values 1.01 | S. cerevisiae deletion strains, locus YML032C, strain rad52, hits give low values 0.977 | S. cerevisiae deletion strains, locus YML120C, strain ndi1, hits give low values 0.996 | S. cerevisiae deletion strains, locus YML124C, strain tub3, hits give low values 1.01 | S. cerevisiae deletion strains, locus YMR058W, strain fet3, hits give low values 0.917 | S. cerevisiae deletion strains, locus YMR078C, strain ctf18, hits give low values 0.985 | S. cerevisiae deletion strains, locus YMR125W, strain sto1, hits give low values 1.1 | S. cerevisiae deletion strains, locus YMR129W, hits give low values 1.02 | S. cerevisiae deletion strains, locus YMR205C, strain PFK2, hits give low values 1.01 | S. cerevisiae deletion strains, locus YMR223W, strain ubp8, hits give low values 0.974 | S. cerevisiae deletion strains, locus YMR231W, strain pep5, hits give low values 1.01 | S. cerevisiae deletion strains, locus YMR263W, strain SAP30, hits give low values 0.98 | S. cerevisiae deletion strains, locus YMR307W, strain GAS1, hits give low values 0.929 | S. cerevisiae deletion strains, locus YNL067W, strain RPL9B, hits give low values 0.978 | S. cerevisiae deletion strains, locus YNL071W, strain lat1, hits give low values 0.958 | S. cerevisiae deletion strains, locus YNL153C, strain GIM3, hits give low values 0.955 | S. cerevisiae deletion strains, locus YNL183C, strain NPR1, hits give low values 0.912 | S. cerevisiae deletion strains, locus YNL209W, strain ssb2, hits give low values 1.01 | S. cerevisiae deletion strains, locus YNL233W, strain BNI4, hits give low values 0.997 | S. cerevisiae deletion strains, locus YNL248C, strain rpa49, hits give low values 0.993 | S. cerevisiae deletion strains, locus YNL250W, strain rad50, hits give low values 0.955 | S. cerevisiae deletion strains, locus YNL271C, strain bni1, hits give low values 0.977 | S. cerevisiae deletion strains, locus YNL307C, strain MCK1, hits give low values 0.987 | S. cerevisiae deletion strains, locus YNL322C, strain KRE1 (second series), hits give low values 1.03 | S. cerevisiae deletion strains, locus YNR049C, strain mso1, hits give low values 1.02 | S. cerevisiae deletion strains, locus YNR052C, strain pop2, hits give low values 0.928 | S. cerevisiae deletion strains, locus YOL006C, strain TOP1, hits give low values 0.744 | S. cerevisiae deletion strains, locus YOL012C, strain htz1 1.8 | S. cerevisiae deletion strains, locus YOL147C, strain pex11, hits give low values 1 | S. cerevisiae deletion strains, locus YOR001W, strain rrp6, hits give low values 0.948 | S. cerevisiae deletion strains, locus YOR061W, strain CKA2, hits give low values 0.984 | S. cerevisiae deletion strains, locus YOR069W, strain VPS5, hits give low values 1 | S. cerevisiae deletion strains, locus YOR070C, strain gyp1, hits give low values 0.974 | S. cerevisiae deletion strains, locus YOR080W, strain dia2, hits give low values 0.996 | S. cerevisiae deletion strains, locus YOR083W, strain WHI5, hits give low values 0.96 | S. cerevisiae deletion strains, locus YOR106W, strain vam3, hits give low values 0.934 | S. cerevisiae deletion strains, locus YOR136W, strain idh2, hits give low values 0.978 | S. cerevisiae deletion strains, locus YOR144C, strain elg1, hits give low values 0.974 | S. cerevisiae deletion strains, locus YOR231W, strain MKK1, hits give low values 0.928 | S. cerevisiae deletion strains, locus YOR265W, strain rbl2, hits give low values 0.986 | S. cerevisiae deletion strains, locus YOR270C, strain vph1, hits give low values 0.797 | S. cerevisiae deletion strains, locus YOR290C, strain snf2, hits give low values 0.906 | S. cerevisiae deletion strains, locus YOR316C, strain cot1, hits give low values 1 | S. cerevisiae deletion strains, locus YPL051W, strain arl3, hits give low values 0.953 | S. cerevisiae deletion strains, locus YPL055C, strain LGE1, hits give low values 0.907 | S. cerevisiae deletion strains, locus YPL078C, strain atp4, hits give low values 0.963 | S. cerevisiae deletion strains, locus YPL106C, strain sse1, hits give low values 1.08 | S. cerevisiae deletion strains, locus YPL240C, strain hsp82, hits give low values 0.999 | S. cerevisiae deletion strains, locus YPL256C, strain CLN2, hits give low values 0.99 | S. cerevisiae deletion strains, locus YPR119W, strain clb2, hits give low values 1.03 | S. cerevisiae deletion strains, locus YPR141C, strain kar3, hits give low values 1.03 | S. cerevisiae deletion strains, locus YPR163C, strain tif3, hits give low values 0.963 | S. cerevisiae deletion strains, locus YPR167C, strain met16, hits give low values 0.985 | S. cerevisiae deletion strains, strain wtn01, hits give low values 0.92 | S. cerevisiae strains, strain wild type, hits give low values 1
active: S. cerevisiae deletion strains, locus YLR262C, strain YPT6 (second series), hits give low values 0.738 | S. cerevisiae deletion strains, locus YNL298W, strain CLA4, hits give low values 0.897 | S. cerevisiae deletion strains, locus YOR184W, strain ser1, hits give low values 0.857
